Measurements as given in PubChem BioAssay (EPA / NIEHS).
Records with an inconclusive call do not appear. The source made the active and inactive calls. The calls were made as follows, unless noted: active = hit-call score of the fitted dose curve at least 0.9, where 1 is the maximum; inactive = score below 0.9.

Key:
[1] = read-out: Interleukin-8 (IL8), CXCL8 (gene 3576); test: BSK_3C_IL8: BioMAP Diversity Plus: 3C Assay for Interleukin-8 (IL8) Biomarker Activity (AID 2283020); settings: primary human endothelial cells (HUVEC); actives raise or lower the signal
Outline: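 Using DMSO-treated wells as the baseline, bidirectional curve fitting was applied to ELISA-measured IL-8 from human umbilical vein endothelial cultures sampled 24 h after compound addition.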

[2] = read-out: Monokine induced gamma interferon (MIG), CXCL9 (gene 4283); test: BSK_3C_MIG: BioMAP Diversity Plus: 3C Assay for Monokine induced gamma interferon (MIG) Biomarker Activity (AID 2283021); settings: primary human endothelial cells (HUVEC); actives raise or lower the signal
Outline: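 ELISA-measured MIG in dosed HUVEC 3C cultures at 24 h, analysed by bidirectional fitting with DMSO defining baseline activity.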

[3] = target: human Vitamin D Receptor (VDR), VDR (gene 7421) (UniProt P11473); test: ATG_VDR_TRANS: Attagene TRANS-FACTORIAL HepG2 Assay for human Vitamin D Receptor (VDR) (AID 2283022; active = hit-call score of the fitted dose curve at least 0.9, where 1 is the maximum)
Sequence of human Vitamin D Receptor (VDR), VDR (gene 7421) (P11473 whole entry, looked up, the tested form may be a part): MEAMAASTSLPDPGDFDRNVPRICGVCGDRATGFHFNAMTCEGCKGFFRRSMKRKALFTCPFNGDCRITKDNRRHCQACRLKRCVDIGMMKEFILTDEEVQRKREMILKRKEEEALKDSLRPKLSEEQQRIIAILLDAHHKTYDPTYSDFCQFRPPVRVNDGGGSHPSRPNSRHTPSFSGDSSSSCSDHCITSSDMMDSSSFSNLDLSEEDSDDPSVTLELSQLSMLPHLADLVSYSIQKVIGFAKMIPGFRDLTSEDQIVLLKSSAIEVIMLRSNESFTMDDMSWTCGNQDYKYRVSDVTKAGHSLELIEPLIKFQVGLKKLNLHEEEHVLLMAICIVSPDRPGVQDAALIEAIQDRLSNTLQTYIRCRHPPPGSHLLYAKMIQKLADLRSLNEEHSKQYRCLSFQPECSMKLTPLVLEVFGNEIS
Outline: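 RT-PCR/capillary electrophoresis read-out of reporter mRNA induction in transiently transfected HepG2; 24 h dosing; chimeric NR-Gal4 (TRANS format); gain-of-signal fit against DMSO baseline.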

[4] = BSK_3C_SRB: Viability Assessment in the BioMAP Diversity Plus: 3C Assay (AID 2283023); settings: primary human endothelial cells (HUVEC);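 also: cells read 24 h after compound dosing; fitted both ways against DMSO so a hit may be signal rise or drop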
Outline: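 HUVEC, 24 h post-dose; 10% TCA fix, 0.1% SRB stain, A560 nm. Bidirectional curve fit vs DMSO negative control.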

[5] = read-out: Matrix Metallopeptidase 1 (MMP1), MMP1 (gene 4312); test: BSK_BE3C_MMP1: BioMAP Diversity Plus: BE3C Assay for Matrix Metallopeptidase 1 (MMP1) Biomarker Activity (AID 2283024); settings: primary human bronchial epithelial cells; actives raise or lower the signal
Outline: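 In this multiplexed primary-cell system, human bronchial epithelium received chemicals for 24 h before an ELISA for MMP1. Values reflect bidirectional fits normalised to the DMSO baseline.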

[6] = read-out: Pselectin, SELP (gene 6403); test: BSK_4H_Pselectin: BioMAP Diversity Plus: 4H Assay for Pselectin Biomarker Activity (AID 2283026); settings: primary human endothelial cells (HUVEC); actives raise or lower the signal
Outline: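 Bidirectional fits against DMSO gave the endpoint. Cells: primary human umbilical vein endothelium, chemical-treated for 24 h before ELISA detection of P-selectin.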

[7] = BSK_4H_SRB: Viability Assessment in the BioMAP Diversity Plus: 4H Assay (AID 2283027); settings: primary human endothelial cells (HUVEC);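 also: cells exposed to compound for 24 h before staining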
Outline: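 HUVEC, 24 h post-dose; 10% TCA fix, 0.1% SRB stain, A560 nm. Total protein = overt cytotoxicity, parallel to biomarker read. Bidirectional fit vs DMSO baseline.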

[8] = BSK_BE3C_SRB: Viability Assessment in the BioMAP Diversity Plus: BE3C Assay (AID 2283028); settings: primary human bronchial epithelial cells
Outline: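 Primary human bronchial epithelium; chemical dosing, 24 h; 10% TCA fix, 0.1% SRB stain, A560; bidirectional fit vs DMSO baseline.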

[9] = read-out: Thrombomodulin, THBD (gene 7056); test: BSK_3C_Thrombomodulin: BioMAP Diversity Plus: 3C Assay for Thrombomodulin Biomarker Activity (AID 2283029); settings: primary human endothelial cells (HUVEC); actives raise or lower the signal
Outline: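 In a multiplexed primary-cell system, human umbilical vein endothelium received chemical and was assayed 24 h later for thrombomodulin by ELISA. Parallel cultures were SRB-stained (0.1% SRB after 10% TCA fixation, read at 560 nm) to flag cytotoxicity.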

[10] = read-out: Urokinase-type plasminogen activator receptor (uPAR), PLAUR (gene 5329); test: BSK_4H_uPAR: BioMAP Diversity Plus: 4H Assay for Urokinase-type plasminogen activator receptor (uPAR) Biomarker Activity (AID 2283030); settings: primary human endothelial cells (HUVEC); actives raise or lower the signal
Outline: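 HUVEC, 24 h post-dose; uPAR by ELISA; bidirectional fit vs DMSO baseline.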

[11] = read-out: Vascular endothelial growth factor receptor 2 (Homo sapiens) (UniProt P35968); test: BSK_4H_VEGFRII: BioMAP Diversity Plus: 4H Assay for Vascular endothelial growth factor receptor 2 (VEGFR2) Biomarker Activity (AID 2283031); settings: primary human endothelial cells (HUVEC); actives raise or lower the signal
Outline: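 HUVEC (human primary), 4H system; 24 h post-dose; VEGFRII by ELISA; bidirectional curve fit vs DMSO baseline; gain or loss of signal scored.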

[12] = read-out: Human Leukocyte Antigen - DR isotype (HLADR), HLA-DRA (gene 3122); test: BSK_BE3C_HLADR: BioMAP Diversity Plus: BE3C Assay for Human Leukocyte Antigen - DR isotype (HLADR) Biomarker Activity (AID 2283032); settings: primary human bronchial epithelial cells; actives raise or lower the signal
Outline: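 BioMAP BE3C format: human bronchial epithelium, 24 h compound treatment, ELISA detection of HLA-DR, with bidirectional analysis relative to DMSO.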

[13] = read-out: Vascular cell adhesion molecule 1 (VCAM1), VCAM1 (gene 7412); test: BSK_4H_VCAM1: BioMAP Diversity Plus: 4H Assay for Vascular cell adhesion molecule 1 (VCAM1) Biomarker Activity (AID 2283033); settings: primary human endothelial cells (HUVEC); actives raise or lower the signal;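 also: cell-surface VCAM-1 protein measured by ELISA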
Outline: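 In this human endothelial (HUVEC) system, biomarker ELISA was run 24 h after compound addition, and total protein in parallel wells was assessed by SRB at 560 nm; DMSO served as negative control.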

[14] = read-out: Interferon-gamma inducible Protein 10 (IP10), CXCL10 (gene 3627); test: BSK_BE3C_IP10: BioMAP Diversity Plus: BE3C Assay for Interferon-gamma inducible Protein 10 (IP10) Biomarker Activity (AID 2283034); settings: primary human bronchial epithelial cells; actives raise or lower the signal
Outline: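 BE3C cells (human bronchial epithelial, primary); 24 h exposure; ELISA for IP-10; DMSO-referenced bidirectional fit.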

[15] = read-out: Monokine induced gamma interferon (MIG), CXCL9 (gene 4283); test: BSK_BE3C_MIG: BioMAP Diversity Plus: BE3C Assay for Monokine induced gamma interferon (MIG) Biomarker Activity (AID 2283035); settings: primary human bronchial epithelial cells; actives raise or lower the signal;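 also: MIG protein measured by ELISA in BE3C cultures after 24 h of dosing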
Outline: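 Dose cells (human primary bronchial epithelial), incubate 24 h, quantify MIG by ELISA, then fit concentration–response in both directions relative to DMSO control.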

[16] = read-out: Plasminogen activator inhibitor-1 (PAI1), SERPINE1 (gene 5054); test: BSK_BE3C_PAI1: BioMAP Diversity Plus: BE3C Assay for Plasminogen activator inhibitor-1 (PAI1) Biomarker Activity (AID 2283037); settings: primary human bronchial epithelial cells; actives raise or lower the signal
Outline: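 In this multiplexed primary-cell system, bronchial epithelial cells receive test chemical and are sampled at 24 h. PAI-1 is read by ELISA, with DMSO serving as negative control for bidirectional fitting.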

[17] = read-out: urokinase plasminogen activator (uPA), PLAU (gene 5328); test: BSK_BE3C_uPA: BioMAP Diversity Plus: BE3C Assay for urokinase plasminogen activator (uPA) Biomarker Activity (AID 2283038); settings: primary human bronchial epithelial cells; actives raise or lower the signal;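 also: uPA protein level quantified by ELISA in cell cultures; uPA read one day after compound addition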
Outline: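 ELISA read-out of uPA in human lung primary bronchial epithelial cultures, 24 h post-dosing. Gain or loss of signal fitted bidirectionally relative to DMSO baseline; cytotoxicity checked in parallel cultures via SRB total protein stain.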

[18] = read-out: Urokinase-type plasminogen activator receptor (uPAR), PLAUR (gene 5329); test: BSK_BE3C_uPAR: BioMAP Diversity Plus: BE3C Assay for Urokinase-type plasminogen activator receptor (uPAR) Biomarker Activity (AID 2283039); settings: primary human bronchial epithelial cells; actives raise or lower the signal;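 also: uPAR protein level measured by ELISA on the cells; cells exposed to compound for one day before measurement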
Outline: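 Chemically treated human bronchial epithelial cells (lung primary) are assayed for uPAR by ELISA after 24 h, with data fitted in both directions using DMSO as negative control.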

[19] = BSK_3C_Vis: BioMAP Diversity Plus: 3C Assay for Morphology Visualization (AID 2283025); settings: primary human endothelial cells (HUVEC);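 also: fitted both ways so gain or loss versus DMSO counts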
Outline: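 Light-microscopy morphology readout, 24 h exposure, human primary umbilical vein endothelium; analysed relative to DMSO with bidirectional fitting.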

[20] = read-out: Transforming growth factor beta 1 (TGFb1), TGFB1 (gene 7040); test: BSK_BE3C_TGFb1: BioMAP Diversity Plus: BE3C Assay for Transforming growth factor beta 1 (TGFb1) Biomarker Activity (AID 2283036;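 also: TGF-b1 protein level measured by ELISA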); settings: primary human bronchial epithelial cells; actives raise or lower the signal
Outline: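 TGF-b1 measured via ELISA, 24 h after chemical dosing of human bronchial epithelial cells (BE3C). Overt cytotoxicity assessed in parallel by SRB (0.1%, TCA-fixed, 560 nm); analysis bidirectional relative to DMSO.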

Measured: outcome

O=C(O)C=CC(F)(C(F)(F)F)C(F)(F)F
not listed: [19] | [20]
inactive: all other assays above

O=S(=O)(F)C(F)(F)C(F)(F)C(F)(F)C(F)(F)C(F)(F)C(F)(F)C(F)(F)C(F)(F)F
not listed: [15] | [19] | [20]
inactive: all other assays above

CC(O)C(F)(F)C(F)(F)F (stereo unspecified)
not listed: [15] | [19] | [20]
inactive: all other assays above

ClC(Cl)(Cl)c1ccccc1
not listed: [15]
inactive: all other assays above
